Source: PubChem BioAssay
Shown are actives, neighbours in structure and some others; about 4.1% of the full set was active somewhere.
hcDAF-12 act: activates DAF-12 receptor from parasite H. contortus | HEK293 hcDAF-12 lit1-tk-luc reporter, luminescence; 0% DMSO, 100% Δ7-dafachronic acid | activation, % at 6.8 µM | hit rate 1.4% among 370,000 | AID 652067;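 active = activation above the mean of all tested compounds plus 3 SD, cut at about 5.5% in these data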;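 note: 100% = response to 3 µM Δ7-dafachronic acid high control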
PolyA inh: yeast polyadenylation inhibition | activity score, % at 12 µM | hit rate 0.02% among 300,000 | S. cerevisiae SKY197-pL101 polyadenylation reporter, beta-gal luminescence; efflux-impaired pdr1/pdr3 knockout yeast; score 100 = 6 SD above DMSO;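 active = lowest replicate activity score at least 50, where 100 means six control SD above control mean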;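 note: yeast exposed to compound for 9 h at 30 °C; higher score means more reporter readthrough which indicates perturbed polyadenylation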
DAX1 inh-1: DAX1 (NR0B1) inhibition, primary screen; HEK293T StAR-luciferase reporter, SF-1/DAX-1 repression relief; hit rate 1.1% among 370,000; inhibition, % at 6.8 µM; AID 652010;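 active = inhibition above the mean over all tested compounds plus 3 SD, cut at about 3.6% in these data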;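 note: 0% = DAX-1 cells with DMSO and 100% = cells lacking DAX-1 with DMSO; higher inhibition means more luminescence from relief of DAX-1 repression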
ssDAF-12 act: S. stercoralis DAF-12 activation, primary screen. hit rate 1% among 370,000. HEK293 ssDAF-12/GRIP1 lit1-tk-luc reporter, luminescence; % of 3 µM dafachronic acid response. activation, % at 6.8 µM;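 active = activation above the mean over all tested compounds plus 3 SD, cut at about 0.9% in these data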;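 note: 0% = DMSO-only wells and 100% = 3 µM delta7-dafachronic acid wells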
hgDAF12 agonist: agonists of H. glycines DAF-12 nuclear receptor; activation, % at 6.8 µM; AID 687014; HEK293 GAL4-hgDAF12 UAS-luciferase reporter, agonist luminescence; normalized to butyrate control; hit rate 1.8% among 370,000;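 active = activation above a cutoff set at the mean of all screened compounds plus 3 SD, cut at about 10% in these data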;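 note: 0% = DMSO wells and 100% = sodium butyrate wells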
DAX1 inh-2: inhibitors of human orphan nuclear receptor DAX1 (NR0B1); HEK293 Gal4-DAX1 luciferase reporter, luminescence; inhibition, % at 6.75 µM; P51843; hit rate 0.99% among 340,000; AID 504766;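 active = inhibition above the mean over all tested compounds plus 3 SD, cut at about 4.2% in these data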;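 note: 0% = DAX1-transfected cells with DMSO and 100% = empty-vector control cells with DMSO; inhibition shows as a rise in luminescence from relieved DAX1 repression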
Target sequence (P51843 207-470 limits assumed): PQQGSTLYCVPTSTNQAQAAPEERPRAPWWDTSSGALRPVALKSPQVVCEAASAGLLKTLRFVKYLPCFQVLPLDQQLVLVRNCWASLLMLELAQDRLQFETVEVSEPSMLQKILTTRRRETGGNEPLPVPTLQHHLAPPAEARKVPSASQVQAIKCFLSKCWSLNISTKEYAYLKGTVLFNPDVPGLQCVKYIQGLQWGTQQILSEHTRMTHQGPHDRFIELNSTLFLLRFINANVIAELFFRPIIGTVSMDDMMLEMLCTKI
DAX1 conf: confirmation of human DAX1 (NR0B1) inhibitors; hit rate 87% among 2,400; inhibition, % at 6.8 µM; AID 652134; HEK293T StAR-promoter luciferase reporter, SF-1/DAX-1 repression; shares compounds with DAX1 inh-1;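 active = inhibition above the average of every tested compound plus 3 SD, cut at about 3.8% in these data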;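 note: 0% = DAX-1 cells with DMSO and 100% = no DAX-1 control cells with DMSO; active compounds raise luminescence by relieving repression of the StAR reporter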
Target sequence (P51843 whole entry, looked up): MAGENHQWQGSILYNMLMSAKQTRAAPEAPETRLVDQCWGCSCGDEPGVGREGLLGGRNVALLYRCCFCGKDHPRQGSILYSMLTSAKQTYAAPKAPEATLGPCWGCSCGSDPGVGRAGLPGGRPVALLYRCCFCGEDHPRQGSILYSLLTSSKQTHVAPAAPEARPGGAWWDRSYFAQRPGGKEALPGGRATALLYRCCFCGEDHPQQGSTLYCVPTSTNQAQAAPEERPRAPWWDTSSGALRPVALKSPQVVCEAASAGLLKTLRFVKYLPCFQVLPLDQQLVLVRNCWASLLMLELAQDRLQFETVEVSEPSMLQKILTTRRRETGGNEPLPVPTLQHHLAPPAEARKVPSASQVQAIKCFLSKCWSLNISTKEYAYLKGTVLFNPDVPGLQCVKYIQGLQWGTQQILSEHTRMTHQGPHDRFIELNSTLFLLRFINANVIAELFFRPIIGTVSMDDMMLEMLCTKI
SF1 mutant ctr: nonselective inhibitor or artifact in SF-1 mutant DAX1 counter-screen; shares compounds with DAX1 inh-1; HEK293 StAR-luciferase, SF-1 AF2 mutant, luminescence; inhibition, % at 6.8 µM; hit rate 78% among 2,400;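 active = inhibition above the mean of all tested compounds plus 3 SD, cut at about 3% in these data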;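 note: 0% = DAX-1 transfected cells with DMSO and 100% = cells without DAX-1 with DMSO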
An asterisk follows results filed as active; ? = inconclusive; . = no result given.

SMILES | hcDAF-12 act | PolyA inh | DAX1 inh-1 | ssDAF-12 act | hgDAF12 agonist | DAX1 inh-2 | DAX1 conf | SF1 mutant ctr
COc1ccc2cc(CCNC(=O)c3ccco3)c(=O)[nH]c2c1 | 5 | -3 | 6.0* | 0 | 11* | 1 | 9.4* | 5.8*
N#Cc1ccccc1S(=O)(=O)N1CCC(C(=O)NCc2ccccc2CN2CCCC2)CC1 | -1 | . | 5.4* | -1 | 0 | 0 | 2 | -1
CCC1CCCCN1C(=O)CCS(=O)(=O)c1ccccc1 (stereo not given) | 2 | 4 | 4.8* | 0 | 1 | 1 | 4.2* | 1
O=C(CC1SC(=Nc2ccccc2)N(CCO)C1=O)Nc1ccccc1 (stereo not given) | -1 | -9 | 0 | -1 | 2 | 1 | . | .
Cc1ccc(S(=O)(=O)Nc2cccc(C(=O)N3CCCC3)c2)cc1F | 0 | 9 | -1 | -1 | 0 | -1 | . | .
CSc1cccc(NC(=O)/C=C/c2ccccc2)c1 | 1 | 13 | 1 | 0 | 10 | 1 | . | .
C[C@H]1[C@H](NC(=O)c2cccc(C(F)(F)F)c2)CC[C@@]23CCCN2C(=O)CCC[C@@H]13 | 0 | . | . | -2 | -4 | . | . | .
CN(C(=O)c1ccc(F)cc1)c1ccccc1C(=O)NCc1ccccc1 | 0 | -2 | -2 | -1 | -3 | 0 | . | .
COc1ccc(CNC(=O)[C@@H](NC(=O)C2CCN(C(=O)[C@@H](N)CC(C)C)CC2)C(C)C)cc1 | 2 | 6 | 1 | 0 | 2 | 3 | . | .
CCOC(=O)Cc1c(Sc2ccccc2)c2cc(C)ccc2n1C | 0 | -6 | -1 | -1 | -4 | 1 | . | .
COc1ccc(O)c(C(=O)c2cnn(-c3ccccc3)c2)c1 | 4 | 1 | 1 | 0 | 5 | 0 | . | .
O=C(Nc1nnc(C2CC2)s1)c1cc2ccccc2o1 | 3 | . | 6.1* | 0 | 13* | 2 | 7.3* | 4.8*
COC(=O)c1sc2ncccc2c1OCc1c(Cl)cccc1Cl | 0 | -12 | 0 | -1 | 1 | 1 | . | .
Cc1ccc2nc(NC(=O)COC(=O)c3cccnc3)sc2c1 | 4 | . | 5.6* | -1 | 12* | 1 | 4.0* | 3
CCCCCNC(=O)C(=O)C1C(=O)Nc2ccccc21 (stereo not given) | 4 | 6 | 0 | 1 | 0 | 3 | . | .
COc1ccc2oc(C(=O)NCCC(C)C)c(C)c2c1 | 5 | 7 | 6.1* | 0 | 9 | 2 | 14* | 6.2*
O=c1c(Br)c(N2CCCCC2)cnn1-c1ccccc1 | 3 | -25 | 4.6* | -1 | 13* | 4.5* | 10* | 8.3*
COc1ccc(-c2cc(NC=O)c3ncc(-c4cc(OC)c(OC)c(OC)c4)n3c2)cc1 | 0 | . | 4.6* | -1 | -4 | . | 4.0* | -11
CNC(=O)N/N=C(\N)c1ccccn1 | -2 | 11 | 0 | -1 | 0 | -1 | . | .
COc1cccc(C(=O)Nc2ccc(C(=O)O)cc2)c1 | -2 | 4 | -1 | -1 | 0 | 0 | . | .
O=C(NCCCN1CCCC1=O)C(=O)Nc1cccc(F)c1 | 1 | ? | 5.9* | 0 | 10 | 0 | 7.5* | 5.3*
C/C(=N\NC(=O)c1ccccc1O)c1cccs1 | 2 | 21 | 5.4* | -1 | 7 | -1 | 5.9* | 2
Cc1ccc2nc(-c3cccc(Br)c3)c(Cc3ccccn3)n2c1 | 2 | . | 5.1* | 1.1* | 8 | . | 7.8* | 5.0*
CC(=O)Nc1cccc(-c2csc(Nc3ccccn3)n2)c1 | 5 | 3 | 4.5* | 0 | 7 | 2 | 12* | 6.0*
COc1ccc(C(CNC(=O)c2oc3ccc(OC)cc3c2C)N2CCCC2)cc1 (stereo not given) | 0 | -16 | 5.0* | -1 | 2 | 0 | 6.1* | 4.2*
SMILES | hcDAF-12 act | PolyA inh | DAX1 inh-1 | ssDAF-12 act | hgDAF12 agonist | DAX1 inh-2 | DAX1 conf | SF1 mutant ctr
CC(=O)c1cccc(NC(=S)NC(=O)c2cncc(Br)c2)c1 | 1 | -15 | 0 | 0 | 5 | 2 | . | .
Cc1ccc(NC(=O)C2CCN(c3ncccn3)CC2)cc1C | -1 | . | 0 | -1 | 3 | . | . | .
CC(/C=N\NC(=O)CSc1nnc(-c2ccc(Br)cc2)n1-c1ccccc1)=C\c1ccco1 | -1 | . | -3 | -1 | 2 | . | . | .
CN1CCN(C(=O)c2cc(COc3ccccc3)on2)[C@@H](c2ccccc2)C1 | 4 | -5 | 5.8* | 1.1* | 11* | 1 | 6.0* | 2
O=C(Nc1ccc([N+](=O)[O-])cc1Cl)c1cc(Cl)ccc1O | 5 | . | 6.7* | 0 | 12* | 1 | -9 | -12
COc1ccc2oc(C(=O)Nc3ccc(C)cn3)c(C)c2c1 | 4 | 16 | 5.0* | 0 | 11* | 3 | 10* | 6.6*
Cc1ccc(NC(=S)NNC(=O)c2c(Cl)c(C)nn2C)cc1 | 0 | 0 | -1 | -1 | -1 | -2 | . | .
c1ccc(C2Nc3ccccc3Oc3ccccc32)cc1 (stereo not given) | -1 | -64 | 0 | -1 | 0 | 0 | . | .
O=[N+]([O-])c1ccccc1/C=C\C=N\N1CCN(c2ccccc2)CC1 | -2 | -10 | 0 | -1 | -1 | -2 | . | .
c1ccc2nc(NN=C3CCCCC3)ccc2c1 | 6.7* | . | 4.5* | 1.8* | 10 | 3 | 7.4* | 3.1*
COCCn1c(SCC(=O)N2CC(=O)Nc3ccccc32)nc2ccccc2c1=O | 0 | 16 | 0 | -1 | 1 | -1 | . | .
COc1ccc(-n2c(SCC(=O)NC3CCCCCC3)nnc2-c2ccncc2)cc1 | -1 | . | 0 | -1 | 1 | . | . | .
O=C(CSCc1c(F)cccc1Cl)NNC(=S)NC1CCCCC1 | 4 | -6 | 1 | -1 | 2 | 0 | . | .
COc1ccc(-c2cc(NC=O)c3ncc(-c4ccc(OC)c(OC)c4)n3c2)c(OC)c1 | -4 | . | 6.5* | -1 | -3 | . | 12* | -8
CCCCN1CC(N2CCCC2)CS1(=O)=O (stereo not given) | -2 | . | 0 | 0 | -4 | . | . | .
C[C@H]1[C@@H](NC(=O)C#Cc2ccccc2)CC[C@@]23CCCN2C(=O)CCC[C@@H]13 | -1 | . | . | -2 | -3 | . | . | .
